Results as given in PubChem BioAssay.
Inconclusive results are not listed. Unmarked numbers belong to inactive results.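 How the source made its calls: active means cell viability at or below a set limit in both duplicate runs, the limit being the all-compound median minus 4 SD (cut at about 23% in these data, passing the limit was not always enough); inconclusive means no clear call, values can overlap the other calls; inactive means the rest.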

Test: growth suppression of beta-catenin knockout HCT116, pilot screen, human colon tumor cells (AID 823);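 further: 0% = wells killed by 20 µM Hyamine and 100% = untreated DMSO cell wells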
Settings: CellTiter-Glo, 60 h, at 10 µM, stronger effect = lower value

Point of comparison: `O=C(CSc1nnc2ccccn12)c1ccccc1`, viability 109%. Against it:
- CCCCN=CC1=C(O)C(C(=O)OC)C(C)(C)CC1=O (stereo not given) — lower, 93.8%
- Cc1ccc(C)c(C(=O)CC2(O)C(=O)N(C)c3ccccc32)c1 (stereo not given) — lower, 107%
- CC(=O)C1=C(C)Nc2ncnn2C1c1cccc(OCc2ccccc2)c1 (stereo not given) — lower, 92.4%
- Cc1ccc(C(=O)CC2(O)C(=O)N(C)c3ccc(Br)cc32)c(C)c1 (stereo not given) — lower, 71.5%
- Fc1cccc(Nc2ncnc3c2cnn3-c2ccccc2)c1 — lower, 71.5%
- COc1ccc(NC(=O)NCCN2C(=O)C3C4C=CC(C4)C3C2=O)cc1 (stereo not given) — lower, 99.1%
- Cc1ccc(C)c(NC(=O)CSc2nnc(-c3ccccc3)o2)c1 — lower, 95.9%
- O=C(NCCCN1CCOCC1)c1cc(-c2ccc(O)cc2)on1 — lower, 92.3%
- CCOC(=O)c1ccc(NC(=O)Cn2cc3c(n2)CCC(C)C3)cc1 (stereo not given) — lower, 102%
- N#C/C(C(=O)N1CCOCC1)=C1/SC=C(c2ccccc2)N1c1ccccc1 — lower, 96.6%
- COc1ccc(C(=O)c2coc3ccc(O)c(CN4CCCCC4)c23)cc1 — lower, 40.5%
- CCn1c(C(=O)N2CCC(C(=O)N3CCN(c4ccccn4)CC3)CC2)cc2sccc21 — lower, 78.3%
- CCOC(=O)N1CCN(Cc2nc3c(c(=O)n(C)c(=O)n3C)n2Cc2ccccc2)CC1 — lower, 97.3%
- CN1CCN(C(=O)c2ccc(CS(=O)(=O)c3c(Cl)cccc3Cl)o2)CC1 — lower, 103%
- CN(C)CCCN1C(=O)c2oc3ccc(Cl)cc3c(=O)c2C1c1cccnc1 (stereo not given) — lower, 93.5%
- Cc1ccccc1Cn1ccc(NC(=O)c2onc(C)c2Cl)n1 — lower, 103%
- CN(CCCNC(=O)c1cn(C)c2ccc(S(=O)(=O)N(C)C)cc2c1=O)c1ccccc1 — lower, 94.8%
- NC(=O)CN1C(=O)C(O)(CC(=O)c2ccccc2O)c2ccccc21 (stereo not given) — lower, 94.8%
- CC(C)CCN(C)C1CCN(S(=O)(=O)c2ccc(F)cc2)CC1 — lower, 97.6%
- COc1ccc(C(C)N2CC34C=CC(O3)C(C(=O)OCC(C)C)C4C2=O)cc1 (stereo not given) — lower, 103%
- COc1ccc(Cl)cc1S(=O)(=O)N1CCN(c2ccc(F)cc2)CC1 — lower, 82.4%
- Cc1sc2nc(SCC(=O)NCCO)n(C)c(=O)c2c1C — lower, 105%
- CC(=O)NCCc1nc2ccccc2[nH]1 — lower, 107%
- CCN1C(=O)c2cccc3c(NC(=O)c4ccc(S(=O)(=O)N(C)C)cc4)ccc1c23 — lower, 73.5%
- Cc1nc2ccccc2c2oc(C(=O)N3CCN(C(=O)c4ccco4)CC3)cc12 — lower, 101%
- c1ccc(Cn2nnc3c(N4CCCCCC4)ncnc32)cc1 — lower, 40%
- COC(=O)c1cn(C(=O)c2ccc(Br)o2)c2ccccc12 — lower, 98.2%
- CS(=O)(=O)Nc1ccccc1C(=O)O — lower, 94.9%
- Cn1cccc1Cc1nnc(SCC(=O)NCC2CCCO2)n1-c1ccc(F)cc1 (stereo not given) — lower, 108%
- Cc1ccc(Cn2c(=O)c3ccccc3n3c(CCC(=O)O)nnc23)cc1 — lower, 107%
- COc1ccc(OCCSc2nc3ccccc3n2CC(=O)O)cc1 — lower, 99.6%
- CCCCSc1nc2c(cnn2-c2ccc(F)cc2)c(=O)[nH]1 — lower, 104%
- CCOc1ccc(NC(=O)C(C)Sc2nnc(C)n2C)cc1 (stereo not given) — lower, 95.7%
- CCOc1ccc2[nH]c(C)cc(=O)c2c1 — lower, 96.7%
- Cc1nc2ccccc2c2oc(C(=O)N3CCC(N4CCCCC4)CC3)cc12 — lower, 83.9%
- O=C(O)c1ccc2c(c1)C(=O)N(c1ccc(Cl)cn1)C2=O — lower, 102%
- COc1cccc(-c2nc(CS(=O)(=O)CC(=O)NCc3ccc(Cl)cc3)c(C)o2)c1 — lower, 87.1%
- COc1ccc(C(NC(=O)c2ccco2)c2ccc(OC)c(OC)c2)cc1 (stereo not given) — lower, 98.2%
- CCOC(=O)N1CCC(NC(=O)CN2C(=O)CCSc3ccccc32)CC1 — lower, 106%
